# Experimental data published in PubChem BioAssay (Tox21).
# Records with an inconclusive call do not appear. Values without a mark were called inactive. Calls of active or inactive are those of the source. Calls come from the whole dose curve; as a rule, active = well fitted cell-killing curve with a large enough effect in the repeat runs; inconclusive = weak or mixed curves, or effect the other way; inactive = flat fitted curve, though single readings scatter.
# Test: qHTS assay to identify small molecule agonists of the androgen receptor (AR) signaling pathway in the presence of an antagonist - cell viability counter screen (AID 1259379); note: nearly all actives have a fitted effect of over 25% in size
# Conditions: MDA-kb2 viability, CellTiter-Fluor, 16 h; series mostly up to 92.4 µM; activity change, negative = cytotoxicity: at the top concentration
# Excerpt: National Center for Advancing Translational Sciences [NCATS]
# NIH Chemical Genomics Center [NCGC]
# U.S. Environmental Protection Agency [EPA]
# National Institutes of Environmental Health Sciences [NIEHS]
# National Toxicology Program [NTP]
# U.S. Food and Drug Administration [FDA]
# Androgen receptor (AR) is an important member of nuclear receptor family. Its signaling plays a critical role in AR-dependent prostate cancer and other androgen related diseases. Considerable attention has been given in the past decades to develop methods to study and screen for the environmental chemicals that have the potential to interfere with metabolic homeostasis, reproduction, developmental and behavioral functions. Therefore AR binding assay for screening against androgen agonists and antagonists can be used to identify potential endocrine disruptors.
# MDA-kb2 cells (from ATCC, deposited by Wilson et al.) are human breast carcinoma cells that were stably transfected with a luciferase reporter gene under control of the MMTV promoter that contains response elements for both androgen receptor (AR) and glucocorticoid receptor (GR). This particular screening for measuring luciferase reporter gene activity using MDA-kb2 cells against Tox21 10K library compounds is a confirmation study on agonist mode screening in the presence of AR-antagonist compound (Nilutamide) at 3.0uM final concentration. The cytotoxicity of the compounds was tested in parallel by measuring the cell viability using CellTiter-Fluor assay system (Promega, Madison, WI) in the same wells.
# Tox21 Assay Protocol Summary:
# MDA-kb2 cells (cells cultured without CO2) were dispensed at 3,000 cells/well in 4uL of culture medium into white wall/solid-bottom 1536-well plates (Corning Life Sciences, Corning, NY) using a Multidrop Combi (Thermo Fisher Scientific Inc., Waltham, MA) dispenser. The assay plates were incubated at 37C and 0% CO2 for 5hr. One uL of 3.0uM (final concentration) Nilutamide or assay buffer was added using two separate tips of Flying Reagent Dispenser (FRD, Aurora Discovery, San Diego, CA). Then 23nL of compounds dissolved in DMSO at 15 concentrations and positive controls were transferred to the assay plates using a Pintool station (Wako, San Diego, CA). The assay plates were incubated at 37C and 0% CO2 for 16 hr. After 15hr incubation at 37C, 1uL/well CellTiter-Fluor reagent (Promega Corporation) was added to each well of the assay plates using FRD. After 1hr incubation at 37C and 0% CO2, the fluorescence signal was measured using a ViewLux plate reader (PerkinElmer, Shelton, CT).
# % is set by controls: 0 for no effect and ±100 for the full control effect; potency is the fitted concentration of half-maximal effect.
Compound,"activity change, negative = cytotoxicity",Potency
Cc1ccc(NC=O)c(C)c1,1.93%,
CC(C)=CCCC(C)C=O (stereo not given),1.28%,
SCCOCCOCCS,4.97%,
COc1cc(CNC(=O)CCCC/C=C/C(C)C)ccc1O,-3.77%,
C=CC(O)CCCCC (stereo not given),2.14%,
C[Si](C)(C)O[Si](C)(C)O[Si](C)(C)C,-0.0496%,
CCCc1ccc(OC)cc1,-1.56%,
COc1ccc(/C(C)=C/C(=O)O)c(OC)c1,1.6% [at 42.5 µM],
CCN(CCCCOC(=O)c1ccc(OC)c(OC)c1)C(C)Cc1ccc(OC)cc1 (stereo not given),1.28% [at 42.5 µM],
O=C(Cl)c1cc(Cl)cc(Cl)c1,2.77%,
O=c1c2ccccc2oc2ccccc12,-0.725%,
FC(F)(Cl)C(F)(Cl)Cl,0.0386%,
NCCOCCOCCN,-1.53%,
O=P(c1ccccc1)(c1ccccc1)c1ccccc1,5.77%,
CCC(C)CCCC(C)(C)O (stereo not given),-0.4%,
Nc1ccc(F)cc1F,-1.01%,
CCCCCCC/C=C/C=O,4.58%,
C(/C=C/C=C/Nc1ccccc1)=Nc1ccccc1,-4.87%,
CC(C)(C)c1ccc(CCC=O)cc1,0.265%,
CCCCOC(=O)C(C)Oc1ccc(Oc2ccc(C(F)(F)F)cn2)cc1 (stereo not given),2.27%,

Compound,"activity change, negative = cytotoxicity",Potency
COc1ccc(CN(CCN(C)C)c2ncccn2)cc1,2.61% [at 42.5 µM],
FC1(F)C(F)(F)C(F)(F)C2(F)C(F)(C1(F)F)C(F)(F)C(F)(F)C1(F)C(F)(F)C(F)(F)C(F)(F)C(F)(F)C12F (stereo not given),0.639%,
c1ccc(CN(Cc2ccccc2)Cc2ccccc2)cc1,1.12%,
CC(Cc1ccccc1)(NC(=O)CN)c1ccccc1 (stereo not given),0.909% [at 42.5 µM],
CCCCCCCCS,0.787%,
CCCCCCCCCCCCSC#N,-2.28%,
CC(C)=CCC/C(C)=C/C=N/O,-1.49%,
NC(=O)c1ccccc1,0.106%,
COc1cc(C)c(Cc2cnc(N)nc2N)cc1OC,-0.241% [at 42.5 µM],
Nc1cccc2c(=O)[nH][nH]c(=O)c12,-6.55%,
O=[N+]([O-])c1ccc(Cl)cc1Cl,3.83%,
O=C1C=CCCC1,-4.08%,
C[C@]12CCC(=O)C=C1[C@@H]1C[C@@H]1[C@H]1[C@@H]3[C@@H]4C[C@@H]4[C@@]4(CCC(=O)O4)[C@@]3(C)CC[C@@H]12,-3.65% [at 42.5 µM],
O=C(O)c1ccccc1-n1cc(C(=O)O)c(=O)c2cc(Nc3c(F)cc(F)cc3Cl)c(Cl)cc21,0.0172%,
C=C[Si](OCC)(OCC)OCC,0.28%,
COC(=O)C(C)(C)C,-0.977%,
CC(COc1ccccc1)NC(C)C(O)c1ccc(O)cc1 (stereo not given),-0.381% [at 42.5 µM],
Cc1cccc(C)c1NC(=O)CN1CCCC1,-2.89% [at 42.5 µM],
CC1=CC(=C(c2ccc(N)cc2)c2ccc(N)cc2)C=CC1=N,,3.1 µM (active)
CCOc1ccc2c(c1)C(C)CC(C)(C)N2 (stereo not given),-1.23%,
